Test [1] in a line: S16 Schwann cell PMP22 intronic element firefly luciferase assay (AID 624032). Also: nearly all actives have a fitted effect of over 30% in size. Also: potency is read from the fitted curve at half-maximal effect.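 As to activity change, negative = inhibition: plate controls were DMSO for no effect and PTC124 positive control mean for full effect.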 A digest of the protocol:
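Luciferase reporter of PMP22 intronic-element expression in stably transfected S16 rat Schwann cells, read by ONE-Glo luminescence after 24 h compound exposure at 37 C. Activity scaled between DMSO (0%) and positive-control PTC124; concentration-effect curves quality-classified.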

Test [2] can be described thus: S16 Schwann cell PMP22 intronic element beta-lactamase assay (AID 624044; calls by dose curve;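 also: 0% = DMSO and -100% = potassium clavulanate positive control; nearly all actives have a fitted effect of over 15% in size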). In outline:
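Rat S16 Schwann cells with beta-Lac driven by a PMP22 intronic element, compound-treated 24 h at 37 °C. LiveBLAzer FRET B/G read: 460 nm normalized to potassium clavulanate vs DMSO; 535 nm FRET as viability; concentration-effect curves classified.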

The subject of test [3] is AS120. Put plainly: qHTS profiling for inhibitors of Plasmodium falciparum proliferation (AID 504749). Also: nearly all actives have a fitted effect of over 60% in size. Also: potency is read from the fitted curve at half-maximal effect. Particulars: P. falciparum in erythrocytes, SYBR Green DNA, 72 h; series mostly up to 28.7 µM. A digest of the protocol: (§1)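 Three-day growth assay of blood-stage parasites in erythrocytes (0.3% parasitemia, 2.5% hematocrit) at 37 C, 5% CO2, quantified by SYBR Green DNA staining after overnight detergent lysis.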
(In general: In qHTS, concentration-response curves come from the screen itself.)

Test [4] deals with ATS189. Described as above. Particulars: P. falciparum in erythrocytes, SYBR Green DNA, 72 h; series mostly up to 28.7 µM. A digest of the protocol: as §1
The test system of test [5] is CP191. The test is described as above. Particulars: P. falciparum in erythrocytes, SYBR Green DNA, 72 h; series mostly up to 28.7 µM. In outline:
as §1

Test [6] has as its system CP192. Described as above. Conditions: P. falciparum in erythrocytes, SYBR Green DNA, 72 h; series mostly up to 28.7 µM. In outline:
as §1

The test system of test [7] is CP203. The test is described as above. Particulars: P. falciparum in erythrocytes, SYBR Green DNA, 72 h; series mostly up to 28.7 µM. A digest of the protocol:
as §1

Test [8] has as its system DFO2036. The description is as above. Conditions: P. falciparum in erythrocytes, SYBR Green DNA, 72 h; series mostly up to 28.7 µM. In outline:
as §1

The test system of test [9] is PC49. The test is described as above. Conditions: P. falciparum in erythrocytes, SYBR Green DNA, 72 h; series mostly up to 28.7 µM. In outline:
as §1

Test [10] has as its system TAB113. The description is as above. Particulars: P. falciparum in erythrocytes, SYBR Green DNA, 72 h; series mostly up to 28.7 µM. In outline:
as §1

A short description of test [11]: NFAT Signaling Pathway (AID 444; active = well fitted curve in either direction with a large enough effect, not every such curve was filed as active;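 also: carbachol stimulus at about its EC50 of 1 µM final; % is scaled to controls: 0 for no effect and ±100 for the full control effect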). Particulars: Jurkat NFAT-bla M1, carbachol, beta-lactamase ratio, 5 h. A digest of the protocol: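 Read-out: CCF4 FRET ratio (460 nm/530 nm) after 1 h RT dye loading, used for %activity and AC50 from titration series. Cells: Jurkat NFAT-β-lactamase/M1 line, treated with compound plus 1 uM carbachol for 5 h, 37 °C.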
In test [12] the target is Cytochrome P450 3A4 (Homo sapiens) (UniProt P08684). Put plainly: qHTS Assay for Activators of Cytochrome P450 3A4 (AID 885). Also: nearly all actives have a fitted effect of over 65% in size. A digest of the protocol:
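Signal was normalized against complete inhibition by 57 uM ketoconazole. The reaction used 20nM CYP3A4 with 25uM Luciferin-PPXE, 10-min compound preincubation and a 60-min NADPH-supported step at RT.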

The target in test [13] is Luciferin 4-monooxygenase (Photinus pyralis) (UniProt P08659). In words: Biochemical firefly luciferase enzyme assay for NPC (AID 624030).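 Also: purified P. pyralis luciferase at 10 nM with luciferin and ATP substrate; 0% = DMSO and -100% = full luciferase inhibition by PTC124 control; nearly all actives have a fitted effect of over 70% in size.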 In outline: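 Direct inhibition of firefly luciferase enzyme (10 nM final, 50 mM Tris Acetate) assessed by luminescence within 5 minutes. Percent activity scaled between DMSO and PTC124 positive control, with concentration-effect curves classified by fit quality and response.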

The target in test [14] is Calcium and integrin-binding protein 1 (Homo sapiens) (UniProt Q99828). In words: Confirmatory qHTS for Identification of Calcium Integrin Binding Protein 1 (CIB1) Competitor (AID 1508617). Also: nearly all actives have a fitted effect of over 65% in size. Also: potency is read from the fitted curve at half-maximal effect. As to activity change, negative = inhibition: % is scaled to controls: 0 for no effect and ±100 for the full control effect. A digest of the protocol:
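Compounds at up to 114 uM final met 1 uM GST-tagged CIB1 for 15 min at room temperature (HEPES pH 7.4, 5 mM CaCl2). FITC-labelled alphaIIb peptide, 100 nM, added; polarization read after 15 min more.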

The target of test [15] is Glucocorticoid receptor (Homo sapiens) (UniProt P04150). In words: GR-GFP Redistribution (AID 450;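 active = compounds whose dose series gives a full or clear partial fitted curve of increased nuclear translocation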; also: potency is read from the fitted curve at half-maximal effect). Conditions: U2OS GR-GFP nuclear translocation, laser cytometry, 2 h.
Test [16] shares this target. Put plainly: GR-EFC Redistribution (AID 451; calls by dose curve; also: potency is read from the fitted curve at half-maximal effect). Conditions: CHO-K1 GR-EFC translocation, beta-gal luminescence, 2 h. In outline:
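Translocation of GR-ED fusion to nuclear EA restores b-gal, read by luminescence after 1 h room-temperature detection. Engineered CHO-K1 biosensor cells, 1,000/well, exposed 2 h at 37 C to titrations up to 46 uM final.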

The target of test [17] is Guanine nucleotide-binding protein G(i) subunit alpha-1 (Homo sapiens) (UniProt P63096). In words: qHTS Assay for Inhibitors of RGS12 GoLoco Motif Activity (Green Fluorophore) (AID 879).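 Also: 0% = labeled peptide with Gαi1 and full inhibition = labeled peptide alone without protein; negative values mean loss of peptide binding seen as reduced polarization.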 A digest of the protocol: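 Fluorescence polarization assay: 50 nM Gαi1 with 10 nM FITC-labeled RGS12 GoLoco peptide in 10 mM Tris pH 7.5, 150 mM NaCl, 0.1 mM GDP, 0.05% NP40, 10 min at room temperature with compound.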

Test [18] concerns the target Pyruvate kinase PKM (Homo sapiens) (UniProt P14618). In words: qHTS Assay for Activators of Human Muscle Pyruvate Kinase (AID 954; active = well fitted curve in the direction sought with a large enough effect, not every such curve was filed as active;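 also: 0% = uninhibited enzyme and -100% = no enzyme or full thiadiazolimine inhibition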). A digest of the protocol: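 Human PKM2 activity is measured as ATP generation, detected by luciferase-coupled luminescence. The enzyme (0.1 nM) acts on 0.5 mM PEP and 0.1 mM ADP for 1 h at ambient temperature; data are normalized to uninhibited and full-inhibition wells.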

Test [19] addresses Alpha-galactosidase A (Homo sapiens) (UniProt P06280). In words: Counterscreen for Glucocerebrosidase Inhibitors: qHTS Assay for Human alpha-Galactosidase at pH 4.5 (AID 992). Also: 0% is about no effect. A digest of the protocol: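 Quantitative HTS: compounds tested from 0.7 nM up to 77 uM against 2 nM enzyme with 80 uM 4-MU alpha-D-galactopyranoside. The 20 min room-temperature reaction is stopped with 1M NaOH/1M glycine, pH 10.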

For test [20], the target named is alpha-glucosidase (Oryza sativa, rice) (UniProt Q653V4). In words: Counterscreen for Glucocerebrosidase Inhibitors: qHTS Assay for Rice alpha-Glucosidase at pH 5.0 (AID 997).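 Also: 0% = full activity with enzyme and -100% = basal without enzyme.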 A digest of the protocol:
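Rice alpha-glucosidase (4 nM final) with 400 uM 4-methylumbelliferyl-alpha-D-glucopyranoside in citrate buffer pH 5.0, 20 min at room temperature, stopped at pH 10; fluorescence 365/440 nm, compounds 0.7 nM–77 uM, AC50 from Hill fits.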

The mark [21] stands for this setting: at 7.69 µM (top of the series) unless noted.

A number with no mark means an inactive call. Inconclusive results are not listed. Activity calls are given as the source filed them. Unless noted, calls follow the shape of the dose curve; as a rule, active = well fitted curve in the direction sought with a large enough effect; inconclusive = small, poorly fitted or top-dose-only effect, or another doubt; inactive = no such curve, though single readings can be large; an effect the other way counts as inactive or inconclusive.

Chain of Luciferin 4-monooxygenase (Photinus pyralis) (P08659 whole entry, looked up): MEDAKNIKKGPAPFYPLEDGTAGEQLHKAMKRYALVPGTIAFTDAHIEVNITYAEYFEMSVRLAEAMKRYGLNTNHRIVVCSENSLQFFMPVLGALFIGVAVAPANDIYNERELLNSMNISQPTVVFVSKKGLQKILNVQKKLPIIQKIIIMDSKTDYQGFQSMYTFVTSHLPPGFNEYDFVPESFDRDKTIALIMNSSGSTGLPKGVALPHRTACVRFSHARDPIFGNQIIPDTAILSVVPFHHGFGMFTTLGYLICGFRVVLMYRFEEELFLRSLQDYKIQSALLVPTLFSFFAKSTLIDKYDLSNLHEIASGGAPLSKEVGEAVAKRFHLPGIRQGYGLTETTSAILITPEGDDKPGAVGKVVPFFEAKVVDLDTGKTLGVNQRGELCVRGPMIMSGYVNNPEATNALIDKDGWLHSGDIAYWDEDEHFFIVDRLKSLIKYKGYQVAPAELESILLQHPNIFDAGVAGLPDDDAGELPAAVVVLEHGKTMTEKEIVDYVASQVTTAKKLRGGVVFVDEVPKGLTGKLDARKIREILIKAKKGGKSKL
Chain of Calcium and integrin-binding protein 1 (Homo sapiens) (Q99828 whole entry, looked up): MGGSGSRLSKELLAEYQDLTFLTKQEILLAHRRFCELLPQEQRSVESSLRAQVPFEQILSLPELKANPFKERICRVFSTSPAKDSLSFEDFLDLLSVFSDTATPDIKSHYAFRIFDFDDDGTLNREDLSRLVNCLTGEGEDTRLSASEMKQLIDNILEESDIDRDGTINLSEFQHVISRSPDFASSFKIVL
Chain of Glucocorticoid receptor (Homo sapiens) (P04150 whole entry, looked up): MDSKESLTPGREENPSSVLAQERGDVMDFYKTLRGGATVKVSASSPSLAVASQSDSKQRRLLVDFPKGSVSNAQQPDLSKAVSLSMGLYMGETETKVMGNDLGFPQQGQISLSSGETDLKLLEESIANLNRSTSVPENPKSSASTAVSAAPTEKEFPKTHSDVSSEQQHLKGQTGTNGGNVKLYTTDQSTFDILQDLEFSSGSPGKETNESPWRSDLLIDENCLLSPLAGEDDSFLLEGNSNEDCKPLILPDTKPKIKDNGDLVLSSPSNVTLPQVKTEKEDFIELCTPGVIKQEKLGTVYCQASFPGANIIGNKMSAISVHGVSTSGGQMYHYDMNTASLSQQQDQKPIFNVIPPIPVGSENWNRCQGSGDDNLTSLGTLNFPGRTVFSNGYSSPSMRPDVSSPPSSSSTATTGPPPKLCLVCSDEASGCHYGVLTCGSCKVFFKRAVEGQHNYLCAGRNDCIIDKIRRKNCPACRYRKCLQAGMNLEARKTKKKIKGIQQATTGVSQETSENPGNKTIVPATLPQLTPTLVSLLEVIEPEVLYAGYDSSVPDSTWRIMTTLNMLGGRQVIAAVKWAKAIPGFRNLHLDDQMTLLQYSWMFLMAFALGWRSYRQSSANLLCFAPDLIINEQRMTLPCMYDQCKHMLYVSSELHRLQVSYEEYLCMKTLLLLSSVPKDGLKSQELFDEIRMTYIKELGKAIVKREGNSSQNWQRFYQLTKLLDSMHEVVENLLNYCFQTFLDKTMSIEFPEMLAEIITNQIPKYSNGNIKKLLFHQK
Chain of Pyruvate kinase PKM (Homo sapiens) (P14618 whole entry, looked up): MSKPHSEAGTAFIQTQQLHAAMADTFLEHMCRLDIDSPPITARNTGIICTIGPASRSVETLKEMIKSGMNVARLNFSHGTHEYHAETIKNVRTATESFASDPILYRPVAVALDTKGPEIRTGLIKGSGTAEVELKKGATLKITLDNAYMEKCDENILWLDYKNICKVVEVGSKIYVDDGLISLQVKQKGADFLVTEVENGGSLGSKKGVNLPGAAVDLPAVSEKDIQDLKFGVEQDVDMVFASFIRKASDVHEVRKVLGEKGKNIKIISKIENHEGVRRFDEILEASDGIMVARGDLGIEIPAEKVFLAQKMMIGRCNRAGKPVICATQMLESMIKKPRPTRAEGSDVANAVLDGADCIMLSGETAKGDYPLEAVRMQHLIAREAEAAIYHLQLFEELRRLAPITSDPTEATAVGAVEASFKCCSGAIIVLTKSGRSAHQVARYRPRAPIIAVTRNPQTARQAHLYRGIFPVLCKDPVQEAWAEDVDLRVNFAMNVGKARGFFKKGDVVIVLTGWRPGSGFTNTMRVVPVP
Chain of Cytochrome P450 3A4 (Homo sapiens) (P08684 whole entry, looked up): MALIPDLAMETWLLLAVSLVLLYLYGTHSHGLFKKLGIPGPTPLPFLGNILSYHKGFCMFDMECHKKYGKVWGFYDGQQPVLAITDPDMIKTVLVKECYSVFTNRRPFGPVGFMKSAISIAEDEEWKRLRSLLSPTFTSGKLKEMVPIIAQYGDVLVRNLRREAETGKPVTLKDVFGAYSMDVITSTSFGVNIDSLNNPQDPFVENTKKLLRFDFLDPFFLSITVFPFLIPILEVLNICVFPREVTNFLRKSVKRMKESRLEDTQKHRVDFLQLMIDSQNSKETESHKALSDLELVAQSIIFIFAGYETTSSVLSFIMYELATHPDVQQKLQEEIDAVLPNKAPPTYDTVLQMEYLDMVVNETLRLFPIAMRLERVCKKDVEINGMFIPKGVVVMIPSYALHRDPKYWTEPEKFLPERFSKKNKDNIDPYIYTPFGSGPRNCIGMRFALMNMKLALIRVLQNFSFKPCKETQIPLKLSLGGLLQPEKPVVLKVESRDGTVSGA
Chain of Guanine nucleotide-binding protein G(i) subunit alpha-1 (Homo sapiens) (P63096 whole entry, looked up): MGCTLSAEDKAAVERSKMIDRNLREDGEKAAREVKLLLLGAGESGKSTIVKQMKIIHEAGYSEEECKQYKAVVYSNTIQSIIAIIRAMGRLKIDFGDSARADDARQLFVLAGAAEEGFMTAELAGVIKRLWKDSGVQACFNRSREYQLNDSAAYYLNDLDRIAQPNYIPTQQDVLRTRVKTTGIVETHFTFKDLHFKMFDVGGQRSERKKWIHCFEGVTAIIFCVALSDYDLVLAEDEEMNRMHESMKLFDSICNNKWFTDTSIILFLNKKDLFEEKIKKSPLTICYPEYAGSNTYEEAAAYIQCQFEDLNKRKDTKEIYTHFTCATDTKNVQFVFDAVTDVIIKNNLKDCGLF
Chain of Alpha-galactosidase A (Homo sapiens) (P06280 whole entry, looked up): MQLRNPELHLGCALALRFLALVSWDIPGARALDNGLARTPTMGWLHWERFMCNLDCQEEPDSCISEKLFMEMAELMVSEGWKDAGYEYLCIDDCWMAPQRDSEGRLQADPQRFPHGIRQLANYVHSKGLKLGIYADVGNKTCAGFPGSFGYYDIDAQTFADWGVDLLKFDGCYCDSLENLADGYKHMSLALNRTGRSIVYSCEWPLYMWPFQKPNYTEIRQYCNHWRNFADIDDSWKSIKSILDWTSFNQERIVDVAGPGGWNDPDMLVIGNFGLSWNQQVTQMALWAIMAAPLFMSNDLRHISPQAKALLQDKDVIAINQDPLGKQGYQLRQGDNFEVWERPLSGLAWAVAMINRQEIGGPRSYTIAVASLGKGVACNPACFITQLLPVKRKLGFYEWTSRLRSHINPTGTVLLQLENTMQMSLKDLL

On to `CO[C@H]1/C=C/O[C@@]2(C)Oc3c(C)c(O)c4c(O)c(c(/C=N\N5CCN(C6CCCC6)CC5)c(O)c4c3C2=O)NC(=O)/C(C)=C\C=C\[C@H](C)[C@H](O)[C@@H](C)[C@@H](O)[C@@H](C)[C@H](OC(C)=O)[C@@H]1C`, for which the Potency was 10.2 µM (active) in [1]; 0.126 µM (active) in test [3]; 1.41 µM (active) in test [4]; 1 µM (active) in test [5]; 4.78 µM (active) in test [6]; 3.79 µM (active) in test [7]. The Potency in [8] is 1.41 µM (active); in test [9], 0.708 µM (active); in test [10], 0.282 µM (active). The outcome in test [2] was inactive.
Turning to `NCCC(=O)NCCc1cnc[nH]1`, the activity change, negative = inhibition in test [11] (at 17.2 µM (top of the series)) was -0.872%; in test [11] (at 38 µM (top of the series)) it was 2.63%. Also, the Potency result in test [12] was “inactive”.
For the compound `CN1C(=O)CCC1c1cccnc1` (centres undefined), the Potency result in test [13], in test [1], in test [6] and in test [7] was “inactive” throughout. The result in test [2] was inactive.
As to `CN=C(N)NCCCC(N)C(=O)O` (centres undefined), the Potency result in [13], in [1], in test [6] and in test [7] was “inactive” each time. For the same compound, the result in test [2] was inactive.
With `CC(C)C[C@H]1C(=O)N2CCCC2[C@]2(O)O[C@](NC(=O)[C@@H]3C=C4c5cccc6[nH]c(Br)c(c56)C[C@H]4N(C)C3)(C(C)C)C(=O)N12` (some centres undefined), the Potency entry in test [13] was “inactive”. Moreover, the result in [2] was inactive. For the same compound, the Potency in test [3] is 3.55 µM (active); in test [4], 5.01 µM (active); in test [5], 7.94 µM (active); in [6], 16.9 µM (active); in test [7], 9.53 µM (active); in test [8], 11.2 µM (active). In addition, the Potency in [9] was 6.31 µM (active); in test [10] it was 3.16 µM (active).
As for `O=C(Cc1ccc(Cl)c(Cl)c1)Nc1ccc([S+](=O)([O-])Nc2nnc(-c3ccccn3)s2)cc1`, the Potency in test [14] was 35.5 µM (active).
On to `COc1cc2c(cc1OC)C(c1ccccc1)CN(C)CC2` (centres undefined), for which the Potency result in [13], in test [1], in test [3], in test [4], in test [7] and in [8] was “inactive” each time. In test [10], the Potency entry was “inactive”. For the same compound, the call in [2] was inactive.
As for `CC(OC(=O)c1ccc(S(C)(=O)=O)c([N+](=O)[O-])c1)C(=O)NC1C2CC3CC(C2)CC1C3` (centres undefined), the Potency entry in [14] was “inactive”.
As for `CC(=O)NCCc1ccc(O)c(O)c1`, in test [11] (setting [21]), the activity change, negative = inhibition was 11.3% [at 38 µM]. Also, the Potency in test [15] and in test [16] was above 46 µM each time. The result in test [17], in test [18], in [19] and in test [20] was inactive.
For the compound `O=C1CCCC2=C1C(c1ccncc1)N=C(Nc1nc3ccccc3o1)N2` (centres undefined), in test [14], the Potency entry was “inactive”.
Turning to `NCCCCNS(=O)(=O)c1cccc2c(Cl)cccc12`, the activity change, negative = inhibition in test [11] (setting [21]) was -12.9% [at 38 µM]. In addition, the Potency in test [15] and in [16] was above 46 µM each time. Besides, the outcome in [17], in test [18], in test [19] and in [20] was inactive. In addition, the Potency result in test [12] is “inactive”.
